Assay outcomes deposited in PubChem by National Center for Advancing Translational Sciences (NCATS).
RORgamma inh: qHTS for inhibitors of ROR gamma transcriptional activity. Drosophila S2 Gal4-RORgamma UAS-luciferase reporter, 20 h. 310,000 compounds, 5.4% hits. Potency, µM (series often up to 53.6 µM), usual class: inhibitors; further: nearly all actives have a fitted effect of over 60% in size
Target sequence (P51450 whole entry, looked up, the tested form may be a part): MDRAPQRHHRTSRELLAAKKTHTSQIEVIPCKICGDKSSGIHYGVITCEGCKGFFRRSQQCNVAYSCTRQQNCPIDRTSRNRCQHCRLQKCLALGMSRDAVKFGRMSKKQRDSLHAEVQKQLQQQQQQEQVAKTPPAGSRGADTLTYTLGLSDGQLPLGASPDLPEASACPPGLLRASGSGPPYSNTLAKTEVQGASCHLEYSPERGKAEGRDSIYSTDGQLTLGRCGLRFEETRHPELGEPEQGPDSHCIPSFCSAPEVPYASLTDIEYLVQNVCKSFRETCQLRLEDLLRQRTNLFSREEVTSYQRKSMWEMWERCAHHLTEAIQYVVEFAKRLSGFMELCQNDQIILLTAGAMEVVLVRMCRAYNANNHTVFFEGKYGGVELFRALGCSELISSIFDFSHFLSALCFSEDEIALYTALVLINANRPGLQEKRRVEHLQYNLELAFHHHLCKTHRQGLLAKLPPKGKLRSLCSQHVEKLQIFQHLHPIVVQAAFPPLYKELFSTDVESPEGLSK
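Schneider cells (Drosophila), stable Gal4 DBD–ROR gamma + UAS-luc; 1 hr cmpd preincubation; Cu2+ induction 700 uM final; 20 hr ambient; luminescence.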
Sfp inh: qHTS Assay for Inhibitors of Bacillus subtilis Sfp phosphopantetheinyl transferase (PPTase). 310,000 compounds, 3.5% hits. 4'-phosphopantetheinyl transferase ffp (Bacillus subtilis), Q9F4F7. Potency, µM, usual class: inhibitors. Biochemical Sfp PPTase activity, qHTS;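 further: the enzyme is Sfp with the accession as filed and its product quenches rhodamine fluorescence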
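Fluorescence-quenching assay with 15 nM Sfp, 5 uM rhodamine-CoA and 12.5 uM BHQ-2-labelled ybbR peptide in pH 7.6 Hepes/MgCl2 buffer. Enzyme was pre-incubated with compound for 15 min at room temperature. Rate was taken from the 30-min fluorescence change (525/598 nm).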
VP16 counter: VP16 counterscreen qHTS for inhibitors of ROR gamma transcriptional activity; Potency, µM (highest dose often 53.6 µM), usual class: inhibitors; Drosophila S2 Gal4-VP16 UAS-luciferase, luminescence, 20 h; 310,000 compounds, 3.5% hits;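 further: Gal4-VP16 expression switched on by copper sulfate through the metallothionein promoter; nearly all actives have a fitted effect of over 50% in size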
PLK1 PBD inh: qHTS for Inhibitors of PLK1-PDB (polo-like kinase 1 - polo-box domain): Primary Screen. 360,000 compounds, 2.8% hits. Potency, µM, actives largely listed as inhibitors. Plk1 PBD binding of FITC phosphopeptide, fluorescence polarization. Serine/threonine-protein kinase PLK1 (Homo sapiens), P53350; further: series mostly up to about 57 µM; nearly all actives have a fitted effect of over 65% in size
ALDH1A1 block: qHTS Assay for Inhibitors of Aldehyde Dehydrogenase 1 (ALDH1A1). Purified ALDH1A1, NADH fluorescence, propionaldehyde substrate. 220,000 compounds, 7.3% hits. AID 1030, 2008. Potency, µM (top dose mostly 75.3 µM), actives largely listed as inhibitors; active means well fitted inhibition curve with a large enough effect, not every such curve was filed as active; inconclusive means small, poorly fitted or top-dose-only effect, or another doubt; inactive means no such curve, though single readings can be large or run the other way
Each line names hits and unclear results; the compound was inactive in the other large screens. This is a sample that favours compounds with a hit; in the whole collection about 12% have one here. Unless noted, the call rests on the fitted dose curve; in most records, active means well fitted curve in the direction sought with a large enough effect; inconclusive means small, poorly fitted or top-dose-only effect, or another doubt; inactive means no such curve, though single readings can be large; an effect the other way counts as inactive or inconclusive.

COC(=O)COc1ccc(S(=O)(=O)Nc2ccc(C(N)=O)cc2)cc1	none
COc1ccc(OCCN2CCC(C(=O)NC(c3ccc(F)cc3)c3ncccc3C)CC2)cc1 (stereo not given)	none (no result: RORgamma inh, Sfp inh, VP16 counter, ALDH1A1 block)
O=[N+]([O-])c1cccc2ccc(/C=C/c3ccc(Cl)cc3)nc12	none
CC(=O)c1c(OC(=O)c2ccccc2Br)ccc2c(C)cc(=O)oc12	VP16 counter inconclusive
CCOc1ccc(S(=O)(=O)Nc2cccc(C)c2)c2cccnc12	RORgamma inh inconclusive
CN(C)c1ccc(N=C/C=C2\N(C)c3ccccc3C2(C)C)cc1	Sfp inh inconclusive, ALDH1A1 block inconclusive
O=C(Cc1csc(N2CCOCC2)n1)N/N=C/c1ccc(O)c(O)c1O	Sfp inh 10µM, PLK1 PBD inh 10.6µM, ALDH1A1 block 7.51µM
COc1ccc(-c2c(C(=O)c3ccccc3)[nH]c(N)c2C(=O)NCc2ccccc2)cc1OC	none (no result: RORgamma inh, Sfp inh, VP16 counter, ALDH1A1 block)
CCc1nc2c(OCCC3CCCCC3)cccn2c1N(C)C(=O)c1ccc(OC)cc1	none (no result: RORgamma inh, Sfp inh, VP16 counter, ALDH1A1 block)
Cc1ccccc1Nc1nc(N)[nH]c(=O)c1N=O	none (no result: RORgamma inh, Sfp inh, VP16 counter, ALDH1A1 block)
CSc1nn(CCc2ccncc2)c(=S)s1	Sfp inh 50µM, VP16 counter inconclusive, ALDH1A1 block inconclusive
Cc1cc(Cl)ccc1OCCCC(=O)N1CCCCC1	Sfp inh 79.4µM, VP16 counter inconclusive
Cc1ccc(NC(=O)c2cc(N3C(=O)C4CC=CCC4C3=O)ccc2N2CCCCC2)cc1 (stereo not given)	ALDH1A1 block inconclusive
CC1CCC(NC(=O)C2CCC(CNS(=O)(=O)c3ccc4c(c3)C(C)(C)C(=O)N4C)CC2)CC1 (stereo not given)	none (no result: RORgamma inh, Sfp inh, VP16 counter, ALDH1A1 block)
CN1C(=S)N(c2cccnc2)C(=O)/C1=C\c1ccc(N(C)C)cc1	Sfp inh inconclusive, ALDH1A1 block 12.6µM
CC(C)(C)NC(=O)C(c1ccc(C#N)cc1)n1c(=O)c(-c2cc3ccccc3[nH]2)nc2ccccc21 (stereo not given)	none (no result: RORgamma inh, Sfp inh, VP16 counter, ALDH1A1 block)
CCOc1ccc(-c2cccc(NS(=O)(=O)c3cccc([N+](=O)[O-])c3)c2)nn1	none (no result: RORgamma inh, Sfp inh, VP16 counter, ALDH1A1 block)
CCOc1cc(C2CC(=O)N3CN(C4CCCCC4)CSC3=C2C#N)ccc1O (stereo not given)	Sfp inh 3.5µM, PLK1 PBD inh 11µM, ALDH1A1 block 6.3µM
COc1ccc(C2=NN(C(C#N)c3ccc(OC)cc3)C(c3ccccc3)C2)cc1 (stereo not given)	RORgamma inh inconclusive, VP16 counter inconclusive, ALDH1A1 block 22.4µM
NC(=O)N1CCN(C(=O)c2ccco2)CC1	ALDH1A1 block 20µM
N#C/C(=C/c1ccc(O)c(O)c1)C(=O)OC/C=C/c1ccccc1	ALDH1A1 block 4.5µM (no result: RORgamma inh, VP16 counter, PLK1 PBD inh)
CN(C)c1ccc(CC(=O)N2CCCC(c3cc(C(=O)Nc4ccc5c(c4)OCO5)no3)C2)cc1 (stereo not given)	none (no result: RORgamma inh, Sfp inh, VP16 counter, ALDH1A1 block)
COc1ccc(NC(=O)CSc2nnc(-c3ccccc3Cl)n2Cc2ccco2)c(OC)c1	Sfp inh 7.1µM, ALDH1A1 block 14µM
Cc1ccc(NC(=O)NCc2nc3ccccc3n2C)cc1	none (no result: ALDH1A1 block)
C=CCc1cccc(/C=N/NC(=O)CCCNc2ccc(C)cc2)c1O	RORgamma inh 1µM, VP16 counter 2µM
O=C(N/N=C\c1ccc(COc2ccc([N+](=O)[O-])cc2)o1)c1ccc(Cl)cc1	RORgamma inh 13µM, VP16 counter inconclusive
CCOC(=O)c1ccc(CNC(=O)c2cc(C(C)(C)C)oc2C)o1	RORgamma inh 6.3µM, VP16 counter inconclusive, ALDH1A1 block 25µM
Cc1ccccc1CNS(=O)(=O)c1ccccc1[N+](=O)[O-]	VP16 counter inconclusive, ALDH1A1 block inconclusive
CCCCn1c(-c2nn(C)c(C)c2Cl)n[nH]c1=S	RORgamma inh 3.16µM, VP16 counter inconclusive
O=C(O)CC12CSc3[nH]c(=O)sc3C1c1ccccc1OC2=O (stereo not given)	Sfp inh 14µM, ALDH1A1 block inconclusive (no result: PLK1 PBD inh)
O=C(NNc1cc(Cl)ccc1Cl)c1cccs1	Sfp inh inconclusive, ALDH1A1 block 1.9µM
S=c1[nH]nc(CN2CCCCC2)n1-c1ccc(Cl)cc1	RORgamma inh 7.1µM, VP16 counter inconclusive
O=C(Nc1cccc(F)c1)c1cc(S(=O)(=O)N2CCOCC2)cs1	PLK1 PBD inh inconclusive
COc1ccc(OC)c(NC(=O)Cn2c(C)nc3ccccc3c2=O)c1	none
